Bioassay records deposited in PubChem by several laboratories.
This is a sample that favours compounds with a hit; in the whole collection about 2.3% have one here.
ADAM17 inh: ADAM17 inhibition, QFRET primary screen. P78536. recombinant ADAM17, EDANS/DABCYL FRET peptide cleavage. inhibition, % at 6.95 µM. 0.83% of 370,000 active. AID 720648;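 active = inhibition above the mean of compounds lying between control limits plus 3 SD, set per campaign, cut at about 8.5% in these data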
Target sequence (P78536 215-824 limits assumed): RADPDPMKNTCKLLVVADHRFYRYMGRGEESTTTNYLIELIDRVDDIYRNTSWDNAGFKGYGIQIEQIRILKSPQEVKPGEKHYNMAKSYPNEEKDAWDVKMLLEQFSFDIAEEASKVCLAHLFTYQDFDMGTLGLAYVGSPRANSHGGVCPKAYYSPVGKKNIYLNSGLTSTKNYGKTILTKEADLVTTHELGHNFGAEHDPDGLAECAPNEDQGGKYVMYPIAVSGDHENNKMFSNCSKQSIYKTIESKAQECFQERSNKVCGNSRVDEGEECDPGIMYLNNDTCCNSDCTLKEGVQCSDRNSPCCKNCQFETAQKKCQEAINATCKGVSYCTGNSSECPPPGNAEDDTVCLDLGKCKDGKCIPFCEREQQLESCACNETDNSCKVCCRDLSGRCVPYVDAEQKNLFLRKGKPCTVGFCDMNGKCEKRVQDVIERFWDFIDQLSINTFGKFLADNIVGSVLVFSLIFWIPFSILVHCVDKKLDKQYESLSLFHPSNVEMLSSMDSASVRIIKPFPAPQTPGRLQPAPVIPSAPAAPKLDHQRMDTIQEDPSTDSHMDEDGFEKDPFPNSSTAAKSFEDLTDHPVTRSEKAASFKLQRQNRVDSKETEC
ADAM10 inh: inhibits human ADAM10. recombinant ADAM10, EDANS/DABCYL FRET peptide cleavage, 3 h. inhibition, % at 7 µM. 0.62% of 370,000 active. AID 720582;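 active = inhibition above a per-campaign cutoff equal to the mean of compounds falling between control-based bounds plus 3 SD, cut at about 20% in these data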
V-ATPase pHluor: regulators of yeast V-ATPase proton transport | S. cerevisiae, pHLuorin cytosolic pH fluorescence | response, % at 10 µM | 0.37% of 350,000 active | AID 504577; in the data active = response mostly above about 7.3%, no sharp cut-off; inactive = mostly below about 5.4%; note: actives read high
KLK7 zymogen act: activates the human kallikrein-7 zymogen; activation, % at 7 µM; 0.9% of 370,000 active; P49862; purified proKLK7, EDANS-DABCYL substrate fluorescence; 100% is mature enzyme control, 0% vehicle; AID 652039;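 active = activation above the mean of all tested compounds plus 3 SD, computed per campaign excluding outliers beyond control limits, cut at about 13% in these data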
proKLK7 act conf: proKLK7 activation, confirmation; shares compounds with KLK7 zymogen act; purified proKLK7, EDANS-DABCYL substrate fluorescence; scaled: vehicle 0, mature enzyme 100; activation, % at 7 µM; 68% of 3,200 active; AID 686949;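 active = activation, as change over the incubation, above the mean of all tested compounds plus 3 SD, cut at about 13% in these data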
EDANS interfere: fluorescence interference counter-screen for KLK7 activators; AID 686952; 80% of 3,200 active; activation, % at 7 µM; EDANS-DABCYL substrate fluorescence interference, no enzyme, 4 h; solvent 0%, active enzyme control 100%; shares compounds with KLK7 zymogen act;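 active = activation above the all-compound mean plus 3 SD, ignoring values outside control-based bounds, cut at about 4.8% in these data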;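 note: value is the 4 h activation minus the activation read at time zero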
EDANS interf: optically interferes with EDANS-DABCYL fluorescence, kallikrein-7 activator counter-screen; shares compounds with KLK7 zymogen act; EC50, µM; 20% of 250 active; EDANS-DABCYL peptide fluorescence interference, no enzyme; AID 720493;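 active = compounds that raise the fluorescence signal in this interference counterscreen, with EC50 at or below 10 µM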;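 note: intact quenched peptide substrate alone read at 355 nm excitation and 520 nm emission; signal is fluorescence gain from T0 to T4 after four hours at room temperature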
A number is an active result; . = inactive; / = no result given.

SMILES | ADAM17 inh | ADAM10 inh | V-ATPase pHluor | KLK7 zymogen act | proKLK7 act conf | EDANS interfere | others
NC(=S)c1cc2ccc(O)cc2oc1=O | . | . | . | 24 | 70 | 73
CN1CCSc2ccc(C(=O)NCc3cccc(F)c3)cc21 | . | . | . | 49 | 51 | . | EDANS interf=.
Cc1cccn2c(=O)c3cc(C(=O)NC4CCCC4)c(=N)n(C4CCCCC4)c3nc12 | . | . | . | . | / | /
Cc1cc(=O)oc2c3c(cc(OCC(=O)NCCC(=O)O)c12)OC(C)(C)CC3 | . | . | . | 40.2 | 63.9 | 64.2
N#CC1C(=O)NC(c2ccccc2)=CC1c1ccccc1 (stereo not given) | . | . | . | 123.6 | 109.5 | 102.9
Cc1c2c(n3c(nc4ccccc43)c1C#N)N(CCCN(C)C)CC2 | . | . | . | 63.0 | . | 7.4
O=C(NCCO)c1cccc(-c2ccc3nncn3c2)c1 | . | . | / | . | / | /
CC(=O)Nc1ccc2c(COC(=O)[C@H](C)N3C(=O)C4CCCCC4C3=O)cc(=O)oc2c1 (stereo not given in full) | . | . | . | 24 | . | 4.7
COc1ccc(C2Nc3ccccc3C(=O)N2NS(=O)(=O)c2ccc(C)cc2)cc1OC (stereo not given) | . | . | . | 31.2 | . | 7.1
CCOC(=O)c1cc(C)[nH]c(=O)c1C#N | . | . | . | 42 | 65 | 74
COC(=O)c1ccc(C=NNC(=O)c2cc(-c3ccc(C)c(C)c3)n[nH]2)cc1 | . | . | / | . | / | /
CCCc1cc(=O)oc2c(CN3CCOCC3)c(O)ccc12 | . | . | . | 75 | 72 | 63
Cc1cc2oc(=O)c3c(c2cc1OC(=O)c1ccco1)CCCC3 | . | . | . | . | / | /
O=c1oc2cc(O)ccc2cc1-c1nc2ccccc2o1 | . | . | / | 108 | 61 | 73
CCCNC(=O)N1CC[C@H]2[C@@H]1c1cc(-c3ccc(F)cc3)ccc1N(C)[C@H]2CO | . | . | / | . | / | /
Cc1cccc(-n2c(SCC(=O)N3CCCC3)nc3n[nH]c(C)c3c2=N)c1 | . | . | . | 29.5 | 69.9 | 42.6 | EDANS interf=.
CN(C)/C=N/c1nc2nccc(-c3cccc(Cl)c3)n2n1 | . | . | . | 15 | 34 | 45
CC1(C)CC(=O)c2cc(OCC(=O)NCCN3CCOCC3)ccc2O1 | . | . | . | 16 | 25 | 26
Cc1cccn2c(=O)c3cc(C(=O)NCC4CCCO4)c(=N)n(C4CCCC4)c3nc12 (stereo not given) | . | . | . | 81 | . | .
CCOC(=O)[C@]12CCCC3=C1N(CCC3)C(=O)[C@@H](CC(=O)NCc1ccc(C)o1)C2 | . | . | / | . | / | /
COC(=O)[C@]12CCCCC=C1N(Cc1ccc(OC)cc1)C(=O)[C@@H]2CC(=O)NCCCCc1ccccc1 | . | . | / | . | / | /
CCc1cc2c(COC(=O)c3cccc(S(C)(=O)=O)c3)cc(=O)oc2cc1O | . | . | . | 507.6 | 567.6 | 558.8
O=C(Nc1ccc(C(F)(F)F)cc1)OC1CCC12CCC(c1ccccc1)CC2 (stereo not given) | . | . | / | . | / | /
Cc1c(C)c2c(OCC(=O)NCC3CCC(C(=O)O)CC3)cc3c(c2oc1=O)CCC(C)(C)O3 (stereo not given) | . | . | / | . | / | /
COc1ccc(C(=O)CCS(=O)(=O)c2ccc(C)cc2)cc1 | . | . | . | . | / | /
SMILES | ADAM17 inh | ADAM10 inh | V-ATPase pHluor | KLK7 zymogen act | proKLK7 act conf | EDANS interfere | others
COC(=O)c1ccc(S(=O)(=O)N2CCC(NC(=O)Cc3cccc(C)c3)CC2)cc1 | . | . | / | . | / | /
CC(C)(C)c1ccc(OC(=O)Nc2ccc(O)c(C(=O)O)c2)cc1 | . | . | . | 13 | 14 | 12
c1ccc2nc(N3CCCC3)c(N3CCCCC3)nc2c1 | . | . | . | . | / | /
Cc1cc(C(=O)Nc2ccc(Nc3ccccc3)cc2)ccc1[N+](=O)[O-] | . | . | . | . | / | /
COC(=O)CSc1ccc2c(N)c(C(=O)OC)sc2c1 | . | . | . | 45 | 27 | 29
Fc1ccc(C2=Nn3c(nnc3C3CCCCC3)SC2)cc1 | . | . | / | . | / | /
CC(=O)c1cccc(NC(=O)c2cnn3c(C)cc(C)nc23)c1 | . | . | / | / | / | /
COc1ccc(NC(=S)NNC(=O)c2cccs2)cc1 | . | . | . | 21 | . | 8.5
COc1ccc(NC(=O)C(OC(=O)c2cnc(C)cn2)c2ccccc2)cc1Cl (stereo not given) | . | . | . | . | / | /
COc1ccc(OC)c(/C=N/NC(=O)c2cnccn2)c1 | . | . | . | 26 | 36 | 39
COc1cccc(CN2CC(C(=O)NCCc3cn4cccnc4n3)CCC2=O)c1 (stereo not given) | . | . | . | 19 | 19 | 14 | EDANS interf=9.7
Cc1cc(=O)oc2cc(NC(=O)C(C)N3C(=O)C4CCCCC4C3=O)ccc12 (stereo not given) | . | . | . | . | / | /
CCNc1nc(C)c(CN(C(C)=O)c2ccccc2)nc1C#N | . | . | . | 33 | 28 | 24 | EDANS interf=.
CCOC(=O)CC1C(=O)NCCN1C(=O)c1cc2c(=O)n3cccc(C)c3nc2s1 (stereo not given) | . | . | . | 42.9 | 25.1 | 31.8
CCOc1ccc(-n2c(SC/C=C/c3ccccc3)nnc2-c2cccs2)cc1 | . | . | / | . | / | /
COc1ccc(C2Nc3ccccc3C(=O)N2NS(=O)(=O)c2ccccc2)cc1OC (stereo not given) | . | . | . | 16.7 | . | 9.0
O=C(COC(=O)c1ccccc1F)Nc1ccc2c(c1)OCCO2 | . | . | . | . | / | /
COC(=O)[C@]1(C#N)CC(=O)N(C(C)C)[C@@H]1c1ccccc1 | . | . | / | . | / | /
COC(=O)C(Cc1ccc(O)cc1)NS(=O)(=O)Cc1ccccc1 (stereo not given) | . | . | / | . | / | /
Nc1ccc(-c2nc3cc(N)ccc3n2CCO)cc1 | . | . | . | 68 | 66 | 69
Cc1ccc2c(c1)C1CS(=O)(=O)N(Cc3ccccc3)C(=O)N1C2 (stereo not given) | . | . | / | . | / | /
O=C(NCCCc1ccccc1)c1ccc(F)cc1 | / | / | . | / | / | /
CCOC(=O)CC1(CC(=O)OCC)NC(=O)c2c(C)sc(C(=O)OCC)c2N1 | . | . | . | 13.1 | . | 4.3
CCc1cc(=O)oc2c3c(cc(OCC(=O)NCCN4CCOCC4)c12)OC(C)(C)CC3 | . | . | . | 39.4 | . | .
